The source of these data is PubChem BioAssay AID2315 (National Center for Advancing Translational Sciences (NCATS), 2010).

As a reminder, the inhibition is the relative decrease from the control value, in per cent.

Structures are written as SMILES. Among all 290,000 compounds or so, about 27,000 (9.3%) were called active. This excerpt belongs to a sample that is enriched for actives. Values without a mark were called inactive. Rule as the data show it: active = inhibition mostly above about 28% (no sharp cut-off); inactive = mostly below about 43%.

A short description of this experiment: A qHTS for Small Molecule Inhibitors of Shiga Toxin. Also: 0% is about no effect. Conditions: Vero cells, Shiga toxin protein synthesis inhibition reporter; at 38.7 µM, stronger effect = higher value. Background: Quantitative high-throughput screening tests each substance at several concentrations.
With `O=C(Nc1cccc(NC(=O)c2cccc(F)c2)c1)c1ccccc1`, the inhibition is 21.2%. Under `O=C(CC1C(=O)NCCN1C(=O)c1ccc([N+](=O)[O-])cc1)Nc1cccc(Cl)c1` (centres undefined) stands -30.7%; under `O=C(N/N=C/c1ccccn1)c1cccc(NC(=O)c2ccc(Cl)cc2)c1`, 24.3%. The figure for `S=C(NCCCc1ccccc1)Nc1ccc(Br)cc1` is 0.943%. Regarding `O=C(CNC(=O)c1ccc(-c2ccccc2)cc1)OCc1ccc(Cl)cc1`, the inhibition was -7.89%.

Regarding `COC(=O)c1cc(-c2cccs2)nc2ccccc12`, the inhibition is -1.63%.

For `Cc1ccc(C2CCN(C(=S)Nc3cccc(Cl)c3)C2)cc1` (centres undefined), the inhibition was 47.7% (active). Under `CS(=O)(=O)Nc1cccc(-c2cn3ccccc3n2)c1` stands 87%. As for `CC(C)C(c1nnnn1C1CCCCC1)N1CCN(C(=O)c2ccco2)CC1` (centres undefined), the inhibition is -10.3%. Under `COc1ccc(COC(=O)N/N=C(\C)CC(=O)Nc2ccc(Cl)cc2)cc1` stands -3.95%. In the case of `COc1ccc(Nc2cc(Sc3ccc(OC)cc3)ncn2)cc1`, the inhibition was 4.28%. Under `COc1ccc(Cc2nc3ccc(C(=O)N4CCC(N(C)C)C4)cc3o2)cc1` (centres undefined) stands 5%; under `COc1cccc(NC(=O)[C@H](Cc2c[nH]c3ccccc23)NC(=O)[C@@H]2Cc3ccccc3CN2)c1`, 9.71%. The figure for `Cc1ccccc1Nc1nc(-c2cccnc2)cs1` is 76.4% (active). The figure for `O=C(O)c1ccccc1-c1ccccc1C(=O)NCc1cccnc1` is -3.52%; for `COc1ccc(C(=O)CCC(=O)Nc2cccnc2)c(OC)c1` it is -20.3%.

For the compound `Cc1[nH]n(-c2ccc(Cl)cc2)c(=O)c1/C=N/n1c(C)nc2ccccc2c1=O`, the inhibition was 38.2%. As for `CS(=O)(=O)N(Cc1ccccc1)c1ccc(C(=O)NN=C2CCCCCC2)cc1`, the inhibition was 0.281%. Under `Cc1ccc(C(=O)NC(=S)NCc2cccnc2)cc1` stands 56% (active); under `COc1cccc(CN(C)CC(O)COC(c2ccccc2)c2ccccc2C)c1` (centres undefined), -8.7%; under `COc1ccccc1NC(=O)/C=C/C(=O)O`, -5.02%. Under `CCS(=O)(=O)n1nc(-c2ccc(OC)cc2)nc1SC` stands 63.1%; under `O=C(N/N=C\c1cccc(Br)c1)c1ccccc1-n1cccc1`, 14.5%; under `CCCOC(=O)Cc1c(O)c2ccccc2[nH]c1=O`, 2.32%. Under `Cc1cc2nc(-c3ccc(NC(=O)c4cccnc4)cc3)oc2cc1C` stands 101% (active).

Take `CC1CCN(C(=O)CCNC(=O)c2ccccc2)CC1`: the inhibition was 43.4% (active).

For the compound `COc1cccc(CNc2nc3nc4c(c(=O)n3[nH]2)CCC4)c1`, the inhibition is -7.62%.

Turning to `CC1C(=O)Nc2ccccc2N1C(=O)c1ccc(F)cc1F` (centres undefined), the inhibition was 26.5%. Regarding `Cc1nc(-c2ccccc2)sc1C(=O)/C=C/N(C)C`, the inhibition was 127% (active).

For the compound `COc1ccccc1/C=N\Nc1cc(C)nc(-n2nc(C)cc2C)n1`, the inhibition is -8.59%. The figure for `O=C(NCc1ccccn1)[C@]1(C(F)(F)F)C[C@H](CCc2ccccc2)CCCO1` is -3.98%; for `Cc1ccc(-n2nc3cc(Cl)c(NC(=O)c4ccco4)cc3n2)cc1` it is 75.3% (active); for `CCCCN(C)CCCNC(=O)c1cc(-c2cccs2)nc2ccccc12` it is -4.77%. The figure for `O=C(c1noc2c1CCCC2)N1CCc2ccccc2C1` is 67.4% (active); for `CC(=O)c1ccc(NC(=O)Nc2ccc([N+](=O)[O-])cc2C)cc1` it is -6.96%; for `O=C(NNC(=O)c1cc2c(s1)CCCC2)c1ccccc1` it is 110% (active). Turning to `O=C(C1CC(=O)N(c2ccc(Br)cc2)C1)N1CCCC1` (centres undefined), the inhibition was -22.5%. As to `O=C(Nc1ccccc1)N1CCN(C(=O)Nc2ccccc2)CC1`, the inhibition was 14.4%. `Cc1cc(C)cc(NS(=O)(=O)c2ccc(F)cc2)c1`: the inhibition was 8.8%.

Turning to `CCOC(=O)N1CCN(C(=O)C(C)NC(=O)c2ccco2)CC1` (centres undefined), the inhibition is -4.62%. As to `C=CCNC(=O)c1ccc(C)c(Br)c1`, the inhibition was 19.7% (active).

For `Cc1ccccc1OCC(=O)N(Cc1cccc(F)c1)C1CCS(=O)(=O)C1` (centres undefined), the inhibition was 10.7%. Under `CCOC(=O)c1ccc(-n2c(CCC(=O)O)ccc2-c2ccccc2)cc1` stands 1.31%. For the compound `COc1ccccc1C(=O)CSc1cccc[n+]1[O-]`, the inhibition was -1.48%. `O=C(Oc1cccnc1)c1cc2ccccc2oc1=O`: the inhibition was 1.26%. On to `CC(C)CNC(=O)COC(=O)/C=C/c1ccco1`, for which the inhibition is -5.59%. The figure for `O=C(COC(=O)/C=C/c1cccs1)NC1CCCCC1` is 10.6%; for `O=S(=O)(c1ccccc1)N1CN(Cc2ccc(F)cc2)c2nc3ccccc3nc21` it is 45.9% (active); for `CC(CCn1cccn1)NC(=O)CCc1nnc(CCc2ccccc2)o1` (centres undefined) it is -10.4%. The figure for `COc1cc(C(=O)NC2CCN(Cc3ccccc3)CC2)cc(Cl)c1OC(C)C` is 2.17%; for `O=C(Nc1nc2ccc([N+](=O)[O-])cc2s1)c1ccncc1` it is 35%; for `CC(C)(C)c1ccc(OC2=CS(=O)(=O)c3ccccc32)cc1` it is 135% (active). Under `O=C(N/N=C/c1ccccc1O)C1CCCC1` stands 21.6%; under `CCc1ccc(N2CC(C(=O)Nc3ccc(S(=O)(=O)Nc4nccs4)cc3)CC2=O)cc1` (centres undefined), 16.7%.

As to `O=C(Nc1ccn(Cc2ccccc2)n1)c1n[nH]c([N+](=O)[O-])c1Cl`, the inhibition was 16.1%. Under `CCN(CC)S(=O)(=O)c1ccc(NC(=O)c2cccnc2Cl)c(NC(=O)c2cccnc2Cl)c1` stands -4.86%; under `Cc1cc(-c2ccc(S(=O)(=O)N3CCN(c4cccc(C(F)(F)F)c4)CC3)s2)on1`, -3.9%; under `CCOC(=O)[C@@H]1[C@H]2COc3ccc(Br)cc3[C@H]2N2C(=O)N(c3ccc(Cl)cc3)C(=O)[C@@]12C`, -8.05%. The figure for `OC(c1nc2ccccc2[nH]1)C(O)C(O)C(O)c1nc2ccccc2[nH]1` (centres undefined) is 19.2%; for `COc1ccc(-c2cn(-c3ccc(OC)cc3)c(=S)[nH]2)cc1` it is 38.6%. The figure for `CCOc1ccc(C2C(C#N)=C(N)N(N(C)C)C3=C2C(=O)CCC3)cc1` (centres undefined) is -5.92%; for `Cc1cccc2nc(CNc3ccc(F)cc3)cn12` it is 66.5% (active).

`CCOCCCNC(=S)Nc1ccc2nc(N3CCN(CC)CC3)cc(C)c2c1`: the inhibition is 4.52%.

For the compound `COc1ccc(N(C)C(=O)CCS(=O)(=O)c2cccc3nsnc23)cc1`, the inhibition is -7.02%. The figure for `COC(=O)c1cc(NC(=O)c2ccco2)ccc1N1CCOCC1` is -9.27%; for `CCC(=O)N1c2ccc(S(=O)(=O)NCc3ccco3)cc2CC1C` (centres undefined) it is 12.8%; for `CCOc1cc(/C=N/Nc2cc(C)nc3ccc(C)cc23)ccc1O` it is 16.6%.

On to `COc1cc(/C=N/NC(=O)CNC(=O)c2ccncc2)ccc1OC(C)=O`, for which the inhibition is -3.89%. The figure for `COC(=O)/C=C/C(=O)NCc1ccco1` is 18.7%. On to `COc1cccc(N2CCN(c3ccc4nnc(CCC(=O)N5CCN(C)CC5)n4n3)CC2)c1`, for which the inhibition was -1.7%. The figure for `CCCc1nnc(NC(=O)CCC(=O)N2CCN(S(=O)(=O)c3ccc(OC)cc3)CC2)s1` is 4.3%; for `COC(=O)c1c(NC(=O)c2ccccc2F)sc2c1C(C(=O)OC)CC2` (centres undefined) it is -16.3%.

With `O=C(NCCCN1CCOCC1)c1cc(-c2ccccc2F)no1`, the inhibition was 54.8% (active). Take `Cc1cc(C(F)F)nn1CC(=O)NC1CCCCCC1`: the inhibition was -2.84%. Under `Cc1nn(-c2ccccc2)c(Cl)c1/C=N/NC(=O)c1nn(C)cc1[N+](=O)[O-]` stands 31.8%; under `O=C(c1ccccc1)N1CCN(C(=O)c2cc3nc(-c4ccccc4)cc(C(F)(F)F)n3n2)CC1`, 3.38%. As to `COc1ccc2nc(NC(=O)[C@@H]3CCCN3C(=O)c3cccs3)sc2c1`, the inhibition is 60.1%.

For `Cc1cccnc1CC(C)NC(=O)c1cc(COc2cncc(Cl)c2)on1` (centres undefined), the inhibition is 47.9% (active). The figure for `CCC(=O)Nc1ccc(C(=O)Nc2cc(C)on2)cc1` is 37.1%. Turning to `CCc1ccc(-c2nnn(Cc3nc4ccccc4s3)n2)cc1`, the inhibition was 81% (active). As to `COc1ccc(-c2cc(=O)oc3cc(OCC(=O)N(C)C4CCS(=O)(=O)C4)ccc23)cc1` (centres undefined), the inhibition was -5.59%. As for `COc1ccc(S(=O)(=O)c2c[nH]c(=S)[nH]c2=O)cc1Cl`, the inhibition was -4.21%. The figure for `Cc1nn(C(=O)c2ccoc2C)c(N)c1-c1ccccc1` is 131% (active); for `O=C(NCc1ccccc1Cl)C1CCN(c2ncnc3c2nc2n3CCCCC2)CC1` it is -9.78%; for `COc1ccc(OCCCCN2CCC(C)CC2)cc1` it is -6%.

As for `Cc1c(C(=O)N(C)CCc2cnn(C)c2)oc2c(F)cccc12`, the inhibition is 2.81%.

Take `Cc1ccc(NS(=O)(=O)c2ccc3c(c2)NC(=O)CO3)cc1`: the inhibition is -11.9%.

Regarding `COc1ccc(CCNS(=O)(=O)c2cccc([N+](=O)[O-])c2)cc1`, the inhibition was -8.39%. The figure for `COCCN(C(=O)C(C)C)c1nnc(-c2ccc(C(C)(C)C)cc2)s1` is 24.3%; for `Cc1cc2c(cc1C)NC(c1ccccn1)C1=C(CC(C)(C)CC1=O)N2` (centres undefined) it is 51.7% (active); for `N/C(=N\OC(=O)CCC1CCCCC1)c1ccccn1` it is 84.9% (active). On to `CS(=O)(=O)c1ccc2nc(NC(=O)C3C4C=CC(C4)C3C(=O)O)sc2c1` (centres undefined), for which the inhibition was 14.8%. In the case of `Cc1cc(OC(C)C(=O)Nc2ccc(S(=O)(=O)Nc3onc(C)c3C)cc2)cc(C)c1Cl` (centres undefined), the inhibition is -8.09%. As for `CN1C(=O)/C(=C\c2cc(Br)cs2)c2ccccc21`, the inhibition is 76.4% (active).
